# Experimental data published in PubChem BioAssay AID1159580 (chemical genetic matrix, 2015).
# Among all 5,500 compounds or so, about 2,000 (36%) were called active. Not shown: some 18% with an inconclusive outcome. Some of the results follow. A number with no mark means an inactive call. Rule as the data show it: active = normalized growth mostly below about 0.91 (no sharp cut-off); inconclusive = no clear call, values can overlap the other calls; inactive = mostly above about 0.92.
# Assay: chemical genetic growth profiling, strain panel (AID 1159580);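 also: tested at 20 µM; growth read once vehicle control cultures reached saturation at 30 °C; 1 = growth at the plate median or of vehicle wells; lower values mean less growth of the strain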
# Settings: S. cerevisiae deletion strains, growth OD
# [1] = locus YDL101C, strain DUN1, active compounds read low
# [2] = locus YHR030C, strain SLT2, active compounds read low
# [3] = locus YMR307W, strain GAS1, active compounds read low
# [4] = locus YNL153C, strain GIM3, active compounds read low
# [5] = locus YPL055C, strain LGE1, active compounds read low
structure (smiles),measurement,setting,value
O=C1CC(c2ccccc2)=NO1,normalized growth,"locus YAL013W, strain DEP1, active compounds read low",0.683 (active)
same,normalized growth,"locus YBR229C, strain ROT2, active compounds read low",0.336 (active)
same,normalized growth,[1],0.395 (active)
same,normalized growth,"locus YEL061C, strain CIN8, active compounds read low",0.862 (active)
same,normalized growth,"locus YGR078C, strain PAC10, active compounds read low",0.174 (active)
same,normalized growth,[2],0.615 (active)
same,normalized growth,"locus YHR087W, strain rtc3, active compounds read low",0.419 (active)
same,normalized growth,"locus YJL187C, strain SWE1, active compounds read low",0.298 (active)
same,normalized growth,"locus YJR043C, strain POL32, active compounds read low",0.566 (active)
same,normalized growth,"locus YJR075W, strain HOC1, active compounds read low",0.3 (active)
same,normalized growth,"locus YKL190W, strain CNB1, active compounds read low",0.987
same,normalized growth,"locus YLR039C, strain RIC1, active compounds read low",1.11
same,normalized growth,"locus YLR058C, strain SHM2 (second series), active compounds read low",0.431 (active)
same,normalized growth,"locus YLR085C, strain ARP6, active compounds read low",0.432 (active)
same,normalized growth,"locus YLR262C, strain YPT6, active compounds read low",1.08
same,normalized growth,"locus YML094W, strain GIM5, active compounds read low",0.743 (active)
same,normalized growth,"locus YMR219W, strain ESC1, active compounds read low",0.26 (active)
same,normalized growth,[3],0.511 (active)
same,normalized growth,[4],0.0697 (active)
same,normalized growth,"locus YNL298W, strain CLA4 (second series), active compounds read low",0.797 (active)
same,normalized growth,"locus YNL322C, strain KRE1, active compounds read low",0.737 (active)
same,normalized growth,"locus YNR030W, strain Alg12, active compounds read low",0.803 (active)
same,normalized growth,[5],0.666 (active)
same,normalized growth,"locus YPL241C, strain CIN2, active compounds read low",0.68 (active)
same,normalized growth,"locus YPR135W, strain CTF4, active compounds read low",0.528 (active)
CSc1c(C#N)c(-c2ccc(Cl)cc2)nn1C(=O)c1ccccc1Cl,normalized growth,"locus YAR019C, strain CDC15, active compounds read low",0.966
same,normalized growth,"locus YBL105C, strain PKC1, active compounds read low",0.95
same,normalized growth,"locus YBR135W, strain CKS1, active compounds read low",0.957
same,normalized growth,"locus YBR136W, strain MEC1, active compounds read low",0.951
same,normalized growth,"locus YBR160W, strain CDC28, active compounds read low",0.951
same,normalized growth,"locus YDL017W, strain CDC7, active compounds read low",0.946
same,normalized growth,"locus YDL028C, strain MPS1, active compounds read low",0.951
same,normalized growth,[1],0.94
same,normalized growth,"locus YDL108W, strain KIN28, active compounds read low",0.954
same,normalized growth,"locus YDL132W, strain cdc53, active compounds read low",0.948
same,normalized growth,"locus YDL214C, strain PRR2, active compounds read low",0.964
same,normalized growth,"locus YDR052C, strain DBF4, active compounds read low",0.957
same,normalized growth,"locus YDR054C, strain cdc34, active compounds read low",0.941
same,normalized growth,"locus YDR226W, strain ADK1, active compounds read low",0.933
same,normalized growth,"locus YDR477W, strain SNF1, active compounds read low",0.938
same,normalized growth,"locus YER123W, strain YCK3, active compounds read low",0.946
same,normalized growth,"locus YER133W, strain GLC7, active compounds read low",0.962
same,normalized growth,"locus YFL009W, strain cdc4, active compounds read low",0.951
same,normalized growth,"locus YFL029C, strain CAK1, active compounds read low",0.958
same,normalized growth,"locus YFR003C, strain YPI1, active compounds read low",0.954
same,normalized growth,"locus YFR019W, strain FAB1, active compounds read low",1
same,normalized growth,"locus YFR028C, strain CDC14, active compounds read low",0.948
same,normalized growth,"locus YGR040W, strain KSS1, active compounds read low",0.931
same,normalized growth,"locus YGR052W, strain FMP48, active compounds read low",0.97
same,normalized growth,"locus YGR092W, strain DBF2, active compounds read low",0.895
same,normalized growth,[2],1.03
same,normalized growth,"locus YHR079C, strain IRE1, active compounds read low",1.03
same,normalized growth,"locus YHR082C, strain KSP1, active compounds read low",1.01
same,normalized growth,"locus YHR205W, strain SCH9, active compounds read low",0.872
same,normalized growth,"locus YIL147C, strain SLN1, active compounds read low",0.949
same,normalized growth,"locus YJL095W, strain BCK1, active compounds read low",0.9
same,normalized growth,"locus YJL128C, strain PBS2, active compounds read low",0.921
same,normalized growth,"locus YJL157C, strain FAR1, active compounds read low",0.965
same,normalized growth,"locus YJR016C, strain ILV3, active compounds read low",0.945
same,normalized growth,"locus YJR066W, strain TOR1 (second series), active compounds read low",0.946
same,normalized growth,"locus YJR066W, strain TOR1, active compounds read low",1
same,normalized growth,"locus YKL048C, strain ELM1, active compounds read low",0.981
same,normalized growth,"locus YKL067W, strain YNK1, active compounds read low",0.969
same,normalized growth,"locus YKL101W, strain HSL1, active compounds read low",0.933
same,normalized growth,"locus YKL193C, strain SDS22, active compounds read low",0.957
same,normalized growth,"locus YKL203C, strain TOR2, active compounds read low",1.06
same,normalized growth,"locus YLR113W, strain HOG1, active compounds read low",0.76 (active)
same,normalized growth,"locus YLR133W, strain CKI1, active compounds read low",0.969
same,normalized growth,"locus YLR403W, strain SFP1, active compounds read low",0.889
same,normalized growth,"locus YML070W, strain DAK1, active compounds read low",0.948
same,normalized growth,"locus YMR001C, strain CDC5, active compounds read low",0.957
same,normalized growth,"locus YMR205C, strain PFK2 (second series), active compounds read low",0.969
same,normalized growth,"locus YMR277W, strain FCP1, active compounds read low",0.966
same,normalized growth,"locus YNL006W, strain LST8, active compounds read low",0.975
same,normalized growth,"locus YNL020C, strain ARK1, active compounds read low",0.958
same,normalized growth,"locus YNL161W, strain CBK1, active compounds read low",0.958
same,normalized growth,"locus YNL183C, strain NPR1, active compounds read low",0.969
same,normalized growth,"locus YNL207W, strain RIO2, active compounds read low",0.938
same,normalized growth,"locus YNL222W, strain SSU72, active compounds read low",0.963
same,normalized growth,"locus YNL307C, strain MCK1 (second series), active compounds read low",0.921
same,normalized growth,"locus YOL078W, strain AVO1, active compounds read low",0.958
same,normalized growth,"locus YOL136C, strain PFK27, active compounds read low",0.936
same,normalized growth,"locus YOR061W, strain CKA2, active compounds read low",0.975
same,normalized growth,"locus YOR119C, strain RIO1, active compounds read low",1.01
same,normalized growth,"locus YOR231W, strain MKK1, active compounds read low",0.917
same,normalized growth,"locus YOR329C, strain SCD5, active compounds read low",0.956
same,normalized growth,"locus YPL031C, strain PHO85, active compounds read low",0.934
same,normalized growth,"locus YPL153C, strain RAD53, active compounds read low",0.936
same,normalized growth,"locus YPL204W, strain HRR25, active compounds read low",0.942
same,normalized growth,"locus YPL209C, strain IPL1, active compounds read low",0.958
same,normalized growth,"locus YPL256C, strain CLN2, active compounds read low",1.07
same,normalized growth,"locus YPR025C, strain CCL1, active compounds read low",0.958
same,normalized growth,"locus YPR106W, strain ISR1, active compounds read low",0.939
same,normalized growth,"locus YPR111W, strain DBF20, active compounds read low",0.947
same,normalized growth,"strain NNK1, active compounds read low",0.959
same,normalized growth,"strain TSCII, active compounds read low",0.958
CCCN1CCc2cccc3c2[C@H]1Cc1ccc(O)c(O)c1-3,normalized growth,"locus YAL040C, strain CLN3, active compounds read low",0.955
same,normalized growth,"locus YCL061C, strain MRC1 (second series), active compounds read low",0.516 (active)
same,normalized growth,"locus YDR363W, strain ESC2, active compounds read low",0.79 (active)
same,normalized growth,"locus YER002W, strain NOP16, active compounds read low",0.975
same,normalized growth,"locus YGR229C, strain SMI1, active compounds read low",0.186 (active)
same,normalized growth,[3],0.481 (active)
same,normalized growth,[4],0.534 (active)
same,normalized growth,"locus YNL175C, strain NOP13, active compounds read low",0.96
same,normalized growth,"locus YNL197C, strain WHI3, active compounds read low",0.985
same,normalized growth,"locus YNL224C, strain SQS1, active compounds read low",0.996
same,normalized growth,"locus YOR083W, strain WHI5 (second series), active compounds read low",0.631 (active)
same,normalized growth,[5],0.23 (active)
